From the supplement of paper PMC6555819

Legend:
Assay in all cases: PBM binding z-score (relative to random genomic background probes); higher = stronger binding; sequences stand for … in GC…GCGATTGACAGCGTAGAATGAAGG
[1] = test system: FXR:RXRa (NR concentration 270 nM, RXRa partner concentration 90 nM)
Method in brief: (§1)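 Binding z-scores were set against random background probes. The data came from custom Agilent 4×180K protein-binding microarrays carrying double-stranded probes with 34-nt variable regions, incubated 1 h with ligand-free nuclear receptor dimers. Partner-specific antibodies detected binding, and scanned fluorescence was regression-normalized.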

[2] = test system: LXRa:RXRa (NR concentration 270 nM, RXRa partner concentration 90 nM)
Method in brief: as §1

[3] = test system: LXRa homodimer (NR concentration 270 nM)
Method in brief: as §1

[4] = test system: LXRb:RXRa (NR concentration 270 nM, RXRa partner concentration 90 nM)
Method in brief: as §1

[5] = test system: LXRb homodimer (NR concentration 270 nM)
Method in brief: as §1

[6] = test system: PPARa:RXRa (NR concentration 270 nM, RXRa partner concentration 90 nM)
Method in brief: as §1

[7] = test system: PPARg:RXRa (NR concentration 180 nM, RXRa partner concentration 90 nM)
Method in brief: as §1

[8] = test system: PPARg:RXRa 270nM:90nM, anti-RXR (NR concentration 270 nM, RXRa partner concentration 90 nM)
Method in brief: as §1

[9] = test system: PPARg:RXRa 30nM:10nM, anti-RXR (NR concentration 30 nM, RXRa partner concentration 10 nM)
Method in brief: as §1

[10] = test system: PPARg:RXRa 90nM:30nM, anti-RXR (NR concentration 90 nM, RXRa partner concentration 30 nM)
Method in brief: as §1

Sequence	PBM binding z-score [1]	PBM binding z-score [2]	PBM binding z-score [3]	PBM binding z-score [4]	PBM binding z-score [5]	PBM binding z-score [6]	PBM binding z-score [7]	PBM binding z-score [8]	PBM binding z-score [9]	PBM binding z-score [10]
TCTAGGAGGACACGAAAGGTCAGAGCTCGACATC	3.28	3.77	3.29	3.49	-0.113	3.91	1.98	3.19	2.99	2.51
GATACACGGTCAGCTAGAGGCCAGAGTATGGAAA	-0.145	-0.145	-0.281	-0.57	-0.753	-0.296	0.351	-0.323	-0.383	-0.205
GCTTCTAGGTCAACTGATGGTCAGCTAAAGCTCG	4.49	3.12	0.562	2.48	1.06	4.69	6.35	5.64	3.01	5.05
TATACAGGGACAAAGGCCAGAGTACGAATGTCGA	0.545	0.102	0.279	-0.249	0.97	1.19	2.9	3.98	2.12	3.3
TCTTGTAGATCAAAGGTTAAGAGAGCCGAAGCCT	1.58	1.77	0.0362	1.91	-0.272	4.75	8.74	8.28	8.05	8.92
CCTTATGGGTCACGAGGTTATAGCACGACGAGCG	6.1	3.8	0.305	3.32	-0.173	5.75	8.15	6.96	4.18	6.72
TCTTGTAGATCAAGAAGGTTAAGAAAGCCTGAGT	0.542	0.704	-0.24	0.833	-0.584	1.44	-0.11	1.65	2.96	2.31
CGTCCAAGGCCATAGGAGGTCAGTGAAGACAGAT	2.46	3.14	0.814	1.69	-0.756	2.21	0.688	0.571	-0.185	0.133
CCGACTGGGCCATCAGGTCATTGATATCAACGTT	1.52	1.05	0.75	1.38	-0.6	2.19	1.69	2.75	0.458	1.85
CAAACTAGGACAAGGTCAAAGTCGGTTTGTGCCA	4.54	4.18	2.08	3.48	0.526	5.05	5.5	5.41	3.12	4.9
CCTTCTGGGCCATCAGGTCATTGATATCAACGTT	1.65	1.19	0.846	1.44	0.0435	2.69	2.21	3.33	1.09	2.63
TCTTGTAGATCAGCAGGTTAAAAAAGCTGGCCAA	0.198	0.216	-0.0606	0.293	-0.538	0.844	-0.455	1.44	2.6	1.94
CGAACTAGGTCAAGGAAAGTGAATCTCCGCACGC	2.69	1.93	-0.152	1.2	-0.225	4.55	7.18	6.18	3.7	5.66
CATACAGGGTCAGCTAGGCCAGCGTAGGGACGGC	4.29	2.94	-0.144	1.98	0.387	4.38	3.25	2.9	0.559	2.04
TAGCCTAGGTCTTTGGGCCAGTATAGTACGCATC	-0.684	-0.824	-0.792	-0.788	-0.858	-1.04	0.0223	-0.571	-0.609	-0.513
ATTGAAAGGTCGAGGTGAGTATAGAGAAAGGGAA	4.46	3.8	0.427	2.93	1.15	4.7	4.5	3.84	1.72	3.01
CAATCTAGGTCAAGGTCAAAGTCGGTTTGTGCCA	6.74	5.74	4.27	4.52	1.81	6.18	9.73	8.06	6.64	8.19
TCATATAGGTAAACATGTGAAAGTCCGTAAGTTA	0.869	0.742	0.308	0.769	0.208	1.58	1.86	2.39	3.92	3.22
TCTTGTAGATAAACAGGAGGTTAAGAAAGATCGA	0.162	1.13	0.276	1.01	-0.398	1.27	0.346	1.3	2.82	1.89
TTACCAAGGTGAAAGGTCGATGATGCACGCCTTG	3.03	2.42	-0.187	2.14	-0.613	4.95	8.4	7.54	6.44	7.87
CCGAGTGGGGCATAAGGTTACCATAAGCCAGCCC	0.498	1.86	-0.512	0.83	-1.04	2.05	2.19	3.09	1.06	2.66
TCATATAGGTAAATGCTAGGTGAGAGTCCGATCT	-0.733	0.512	-0.251	0.0109	-0.13	1.05	0.622	1.86	3.39	2.64
AGAATGAGGTTATACCTAGATCAGGGAAGAAAGT	1.65	1.87	-0.0251	1.31	-0.249	3.15	1.77	1.63	0.532	1.09
TCATATAGGTAAATGCAAGGTGAAAGTCCGATCT	1.57	1.44	0.321	1.2	0.456	2.03	1.03	2.44	4.33	3.47
CCTCGGAGGACAACAGGAGGTCAGAGTTGCCAGA	1.11	2.05	2.59	1.57	-0.486	2.02	0.634	0.674	-0.404	0.264

Sequence	PBM binding z-score [1]	PBM binding z-score [2]	PBM binding z-score [3]	PBM binding z-score [4]	PBM binding z-score [5]	PBM binding z-score [6]	PBM binding z-score [7]	PBM binding z-score [8]	PBM binding z-score [9]	PBM binding z-score [10]
GCATATAGGTAATACAGGGTGAAAGTCCGATTGT	0.317	0.746	-0.223	0.369	-0.0682	1.92	1.44	1.47	0.819	0.965
ATACCAAGGTGATCGTGAGGTCATTGATACTAAC	4.13	4.22	4.81	3.53	0.748	3.62	1.7	1.98	0.601	1.25
TCCTGTAGATCAGCAGGTTAAGAAAGCTGGCCAA	0.47	0.36	-0.398	0.304	-0.639	0.87	-0.289	1.6	2.43	1.83
TCAGACAGGTGCAGGTAACTCAGGTACGCAGTCG	0.317	0.617	-0.304	0.192	-0.936	0.506	0.493	1.31	2.88	2.35
AGAATGAGGTTACCAAAGATCAGGGACACGCTTG	2.25	6.38	-0.0151	3.01	-0.234	3.38	2.84	2.9	0.908	2.29
CCAACTAGGTCAAGGTCAAAGTCGGTTTGTGCCA	6.64	5.56	4.61	4.73	1.43	6.14	9.18	7.58	5.13	7.56
TCTAGTTGGTCAAAGCTCACACACTCGAAATGCG	0.576	0.551	0.233	0.661	0.421	1.58	2.21	4.31	3.89	4.23
TCTGCGAGGTCAACGATGGTCAGCTAATCTGCTA	6.96	5.84	1.07	4.75	1.01	5.65	5.8	6.12	3.37	4.91
CCTATTAGTTGACCAGAAGGGCAACCGAAGCTCG	0.545	0.559	0.36	0.332	0.735	0.431	0.395	0.467	-0.116	0.177
TCGAGTCGGTTACCAATGGGGCATTCAGCTTTCT	-0.293	-0.101	-0.421	0.26	-0.784	0.0956	-0.641	0.163	0.773	0.526
TCATATAGGTATATGCTAGGTGAAAGTCCGATCT	0.567	0.913	0.175	0.545	-0.249	0.818	0.703	1.78	3.31	2.54
CCTAGCAGGCCAGGGTCACTAAAGCATTTCGCTT	1.78	1.59	-0.472	1.78	-1.37	3.06	0.442	1.2	-0.365	0.422
TCGAGGAGGTTACCAATGGGGCATTCAGCTTTCT	0.893	2.72	-0.21	2.47	-0.369	2.29	0.171	1.2	1.46	1.09
TCGAGTAGGTTACCCATGGGGCATTCAGCTTTCT	0.292	1.66	-0.443	0.752	-0.79	1.09	0.462	1.36	1.23	1.18
ACTATTAGTTGACTTAGGGCAGCCGATACGACGC	-0.0135	-0.0603	0.0917	-0.372	0.721	-0.383	0.697	0.151	-0.128	0.0745
CCAGACAGGGGAAAGGTAACTCAGTCTGGTACGC	-0.0858	-0.233	-0.21	0.0681	-0.648	1.46	2.34	3.79	1.37	3.25
TCTTGTAGACCAGCAGGTTAAGAAAGCTGGCCAA	0.124	0.0452	-0.542	0.0973	-0.717	0.558	-0.5	1.27	2.61	1.96
CCTACTGGGCCAAGGACATTGATCAGTCAAAGCA	-0.284	-0.572	-0.118	-0.778	-0.99	-0.141	0.757	0.967	0.164	0.46
CAGCCTAGGTCAAGGCCAGTATAGGAGGAACGTT	3.62	2.26	-0.0783	1.7	-0.501	3.45	2.15	2.23	0.352	1.18
CCGACTGGGGCAAAAAGGTTACCATACCATCCGG	0.468	0.384	-0.0503	1.14	-0.735	2.38	1.48	1.95	0.214	1.25
TGTTGTAGATCAACAGGAGGTTAAGAAAGATCGA	0.0129	0.966	0.018	0.701	-0.0946	0.963	-0.033	0.456	0.304	0.492
TCTTGTAGATCAAGCAGGTTAAAAAAGCCTGAGT	0.399	0.66	0.0137	0.802	-0.381	1.05	-0.353	1.21	2.5	1.89
CCTACTGGGCCAAGGGTCATTGATTCCAATGCTC	2.79	2.59	0.211	2.63	-0.578	5.27	10.2	9.04	8.43	10.2
AGAATGAGGTTAAGATCAGGGTAACAGAATACAT	2.5	2.47	0.0614	2.01	-0.068	3.68	2.64	2.66	0.832	1.9
